{
  "source": "the antibiotic and cytotoxicity screens of Wong et al. (2023)",
  "note": "Screen size: about 39,000 compounds; about 3,300 (8.5%) were called active. The entries come from a sample that favours actives as a whole.",
  "data": [
    {"tested_on": "HepG2", "assay": "cytotoxicity call (relative viability < 0.9)", "settings": "10 µM", "values": [
      {"smiles": "C[C@@H]1CN([C@H](C)CO)C(=O)c2cc(C#Cc3ccncc3)cnc2O[C@H]1CN(C)S(=O)(=O)c1ccccc1F", "cytotoxicity call": "inactive"},
      {"smiles": "O=C(N[C@@H]1CC=CC[C@H](CC(=O)N(CCO)Cc2ccccc2)C(=O)NCC(c2ccccc2)OC1=O)OCC1c2ccccc2-c2ccccc21", "note": "(stereo partly specified)", "cytotoxicity call": "inactive"},
      {"smiles": "CN(C)c1cc(NC(=O)CNC(C)(C)C)c(O)c2c1C[C@H]1C[C@H]3[C@H](N(C)C)C(=O)C(C(N)=O)=C(O)[C@@]3(O)C(=O)[C@H]1C2=O", "cytotoxicity call": "inactive"},
      {"smiles": "C[C@@H]1CN([C@H](C)CO)C(=O)c2cc(NC(=O)NC3CCCCC3)ccc2O[C@H]1CN(C)Cc1ccc(Cl)c(Cl)c1", "cytotoxicity call": "inactive"},
      {"smiles": "Cc1ccc(S(=O)(=O)Nc2ccc3c(c2)C(=O)N([C@@H](C)CO)C[C@H](C)[C@H](CN(C)C(=O)Nc2c(C)noc2C)OCCCC[C@@H](C)O3)cc1", "cytotoxicity call": "inactive"},
      {"smiles": "COCC(=O)N1C[C@H](C)[C@H](OC)CN(C)C(=O)c2ccc(NC(=O)Nc3ccccc3)cc2OC[C@H]1C", "cytotoxicity call": "inactive"},
      {"smiles": "COc1ccc(S(=O)(=O)Nc2cccc3c2O[C@@H](CN(C)C(=O)Nc2cccc4ccccc24)[C@H](C)CN([C@H](C)CO)C3=O)cc1", "cytotoxicity call": "inactive"},
      {"smiles": "C[C@@H]1CN([C@@H](C)CO)C(=O)Cc2cc(NC(=O)Nc3cccc4ccccc34)ccc2O[C@@H]1CN(C)C(=O)NC1CCCCC1", "cytotoxicity call": "active"},
      {"smiles": "C[C@H]1CCCCO[C@@H](CN(C)C(=O)c2ccncc2)[C@@H](C)CN([C@@H](C)CO)C(=O)c2cc(NC(=O)NC3CCCCC3)ccc2O1", "cytotoxicity call": "inactive"},
      {"smiles": "CCC[C@@H](N[C@H]1CCS(=O)(=O)C1)C(=O)O", "cytotoxicity call": "inactive"},
      {"smiles": "O=C1C=CC(=O)N1c1ccc(O)cc1", "cytotoxicity call": "active"},
      {"smiles": "CC(=O)OC1CCC2(C)C(CCC3C2CC(=O)C2(C)C3CC3OC4(CCC(C)CO4)C(C)C32)C1", "note": "(stereo unspecified)", "cytotoxicity call": "inactive"},
      {"smiles": "C[C@@H]1CN([C@@H](C)CO)C(=O)c2cccc(NS(=O)(=O)c3ccccc3)c2O[C@@H]1CN(C)S(=O)(=O)c1cccs1", "cytotoxicity call": "inactive"},
      {"smiles": "OC[C@H]1O[C@@H](n2cnc3c(N[C@@H]4CCOC4)ncnc32)[C@H](O)[C@@H]1O", "cytotoxicity call": "inactive"},
      {"smiles": "C[C@H]1COC(=O)[C@@H](Cc2ccc(F)cc2)CCC=CC[C@@H](CC(=O)N[C@@H](CO)Cc2ccccc2)C(=O)N1", "cytotoxicity call": "inactive"},
      {"smiles": "C[C@H](CO)N1C[C@H](C)[C@H](CN(C)S(=O)(=O)c2ccc(Cl)cc2)OCCCC[C@H](C)Oc2ccc(NC(=O)C3CCCCC3)cc2C1=O", "cytotoxicity call": "inactive"},
      {"smiles": "C[C@@H]1CN([C@H](C)CO)C(=O)Cc2cc(NS(C)(=O)=O)ccc2O[C@@H]1CN(C)C(=O)Nc1ccc2c(c1)OCO2", "cytotoxicity call": "inactive"},
      {"smiles": "CC(C)(C)c1ccc(C(=O)CCCN2CCC(OC(c3ccccc3)c3ccccc3)CC2)cc1", "cytotoxicity call": "active"},
      {"smiles": "CC(C)(C)S(=O)N1Cc2cc(C(=O)N3CCN(Cc4ccccc4)CC3)nc(-c3cccc(C#CCC4CCCC4)c3)c2[C@H]1CCO", "note": "(stereo partly specified)", "cytotoxicity call": "active"},
      {"smiles": "C[C@@H]1CN([C@H](C)CO)C(=O)c2cc(NC(=O)Nc3ccc(C(F)(F)F)cc3)ccc2O[C@@H]1CN(C)S(=O)(=O)c1ccc(Cl)cc1", "cytotoxicity call": "active"},
      {"smiles": "Cc1noc(C)c1S(=O)(=O)Nc1ccc2c(c1)C(=O)N([C@H](C)CO)C[C@H](C)[C@@H](CN(C)CC1CCCCC1)OCCCC[C@H](C)O2", "cytotoxicity call": "inactive"},
      {"smiles": "CNC[C@@H]1CC[C@@H](N)[C@@H](O[C@H]2[C@H](O)[C@@H](O[C@H]3OC[C@](C)(O)[C@H](NC)[C@H]3O)[C@H](N)C[C@@H]2N)O1", "cytotoxicity call": "inactive"},
      {"smiles": "C[C@@H]1CCCCO[C@H](CN(C)Cc2ccccc2)[C@@H](C)CN([C@@H](C)CO)C(=O)c2cc(NC(=O)Cc3ccccc3)ccc2O1", "cytotoxicity call": "active"},
      {"smiles": "C[C@H]1CN([C@@H](C)CO)C(=O)c2cccc(NS(=O)(=O)c3ccc(F)cc3)c2O[C@H]1CN(C)Cc1ccc(-c2ccccc2)cc1", "cytotoxicity call": "inactive"},
      {"smiles": "Cc1noc(C)c1NC(=O)Nc1ccc2c(c1)C(=O)N([C@H](C)CO)C[C@H](C)[C@@H](CN(C)C(=O)Nc1ccccc1)OCCCC[C@@H](C)O2", "cytotoxicity call": "inactive"},
      {"smiles": "OCCC[C@@H](O)c1ccc(OCCO)cc1", "cytotoxicity call": "inactive"},
      {"smiles": "COc1ccc(S(=O)(=O)N(C)C[C@H]2Oc3ccc(NC(=O)C4CC4)cc3C(=O)N([C@@H](C)CO)C[C@@H]2C)cc1", "cytotoxicity call": "active"},
      {"smiles": "C[C@@H]1CN([C@H](C)CO)C(=O)c2cccc(NS(=O)(=O)c3ccc(Cl)cc3)c2O[C@@H]1CN(C)Cc1ccc(C(=O)Nc2ccccc2N)cc1", "cytotoxicity call": "inactive"},
      {"smiles": "C[C@@H]1CN([C@@H](C)CO)C(=O)c2c(c3ccccc3n2C)-c2ccccc2CO[C@H]1CN(C)CC1CCCCC1", "cytotoxicity call": "inactive"},
      {"smiles": "C[C@H](CO)N1C[C@H](C)[C@H](CN(C)Cc2cccc(C(F)(F)F)c2)Oc2ncc(-c3cccc(F)c3)cc2C1=O", "cytotoxicity call": "active"},
      {"smiles": "C[C@H]1CN([C@@H](C)CO)C(=O)c2cc(NC(=O)Nc3ccc(F)cc3)ccc2O[C@@H]1CN(C)S(=O)(=O)c1cn(C)cn1", "cytotoxicity call": "inactive"},
      {"smiles": "C=CCN1C(=O)[C@]2(O[C@H](CCO)[C@@H]([Si](C)(C)c3ccc(OC)cc3)[C@@H]2C)c2cc(NC(=O)[C@H](C)O)ccc21", "cytotoxicity call": "inactive"},
      {"smiles": "CC(=O)Oc1cccc(O)c1", "cytotoxicity call": "inactive"},
      {"smiles": "O=c1[nH]c(=O)n([C@H]2C[C@H](O)[C@@H](CO)O2)cc1F", "cytotoxicity call": "inactive"},
      {"smiles": "C[C@@H]1CN([C@H](C)CO)C(=O)c2cc(NS(=O)(=O)c3ccc(Cl)cc3)ccc2O[C@@H](C)CCCCO[C@@H]1CN(C)C(=O)c1ccncc1", "cytotoxicity call": "inactive"},
      {"smiles": "CN1CCN(C(=O)C[C@H]2CC[C@@H]3[C@H](COC[C@@H](O)CN3Cc3ccc(Oc4ccccc4)cc3)O2)CC1", "cytotoxicity call": "active"},
      {"smiles": "Cc1ccc(S(=O)(=O)Nc2ccc3c(c2)C(=O)N([C@@H](C)CO)C[C@H](C)[C@@H](CN(C)C(=O)Cc2ccccc2)OCCCC[C@@H](C)O3)cc1", "cytotoxicity call": "active"},
      {"smiles": "COc1cccc(NC(=O)C[C@H]2CC[C@H]3[C@@H](COc4ccc(NC(=O)C5CCOCC5)cc4C(=O)N3C)O2)c1", "cytotoxicity call": "inactive"},
      {"smiles": "C[C@H]1CN([C@@H](C)CO)S(=O)(=O)c2ccc(C#Cc3ccncc3)cc2O[C@H]1CN(C)C(=O)C1CCOCC1", "cytotoxicity call": "active"},
      {"smiles": "Cc1ccc(S(=O)(=O)N[C@@H](Cc2ccccc2)C(=O)NCCn2cc(-c3cccc(/C=C/C(=O)NO)c3)nn2)cc1", "cytotoxicity call": "inactive"},
      {"smiles": "CC(C)NC(=O)N(C)C[C@H]1Oc2ccc(NC(=O)CCC(F)(F)F)cc2C(=O)N([C@H](C)CO)C[C@H]1C", "cytotoxicity call": "inactive"},
      {"smiles": "C[C@H]1CN([C@@H](C)CO)C(=O)Cc2cc(NC(=O)Nc3ccc(C(F)(F)F)cc3)ccc2O[C@@H]1CN(C)C(=O)Nc1cccc2ccccc12", "cytotoxicity call": "inactive"},
      {"smiles": "CC(C)NC(=O)Nc1ccc2c(c1)C(=O)N([C@H](C)CO)C[C@@H](C)[C@@H](CN(C)Cc1ccc(C(F)(F)F)cc1)OCCCC[C@@H](C)O2", "cytotoxicity call": "inactive"},
      {"smiles": "O=C(C[C@H]1CC[C@H]2[C@@H](COC[C@@H](O)CN2S(=O)(=O)c2ccc(F)cc2)O1)N1CCc2ccccc2C1", "cytotoxicity call": "inactive"},
      {"smiles": "C[C@@H]1CN([C@@H](C)CO)C(=O)c2cc(NC(=O)Cc3ccccc3)ccc2O[C@@H]1CN(C)C(=O)Nc1cccc2ccccc12", "cytotoxicity call": "inactive"},
      {"smiles": "C[C@H]1CN([C@@H](C)CO)C(=O)c2cc(NC(=O)Cn3cnnn3)ccc2O[C@@H]1CN(C)S(=O)(=O)c1ccccc1", "cytotoxicity call": "inactive"},
      {"smiles": "CN(C)CC(=O)N1CC2(C1)[C@@H](c1ccccc1)[C@H](CO)N2S(C)(=O)=O", "cytotoxicity call": "inactive"},
      {"smiles": "C[C@@H]1CN([C@@H](C)CO)C(=O)Cc2cc(NC(=O)CCN3CCOCC3)ccc2O[C@H]1CN(C)Cc1ccc(C(=O)Nc2ccccc2N)cc1", "cytotoxicity call": "inactive"},
      {"smiles": "CC[C@@H](O[Si](C#C[Si](C(C)C)(C(C)C)C(C)C)(C(C)C)C(C)C)c1cn([C@H](CO)Cc2ccccc2)nn1", "cytotoxicity call": "inactive"},
      {"smiles": "O=C1c2ccc3c4c(ccc(c24)C(=O)N1CCCCO)C(=O)N(CCCCO)C3=O", "cytotoxicity call": "active"},
      {"smiles": "C[C@H]1CN([C@@H](C)CO)C(=O)c2cc(NS(C)(=O)=O)ccc2O[C@H]1CN(C)Cc1ccc(C(=O)Nc2ccccc2N)cc1", "cytotoxicity call": "inactive"},
      {"smiles": "C[C@@H]1CCCCO[C@@H](CN(C)S(=O)(=O)c2ccc(Cl)cc2)[C@@H](C)CN([C@@H](C)CO)C(=O)c2cc(NC(=O)c3ccccc3)ccc2O1", "cytotoxicity call": "inactive"},
      {"smiles": "CN1CCN(C(=O)C[C@@H]2CC[C@H]3[C@@H](COc4ccc(NC(=O)c5cccs5)cc4C(=O)N3C)O2)CC1", "cytotoxicity call": "inactive"},
      {"smiles": "COc1ccc(NC(=O)Nc2ccc3c(c2)C(=O)N([C@@H](C)CO)C[C@H](C)[C@@H](CN(C)C(=O)Nc2ccccc2)OCCCC[C@H](C)O3)cc1", "cytotoxicity call": "inactive"},
      {"smiles": "CCN1CCCC(OC(=O)C(c2ccccc2)c2ccccc2)C1.Cl", "note": "(stereo unspecified)", "cytotoxicity call": "inactive"},
      {"smiles": "C[C@@H]1CN([C@H](C)CO)C(=O)c2cc(NS(=O)(=O)c3ccccc3)ccc2O[C@H]1CN(C)Cc1ccc(Oc2ccccc2)cc1", "cytotoxicity call": "inactive"},
      {"smiles": "CC(=O)O[C@@H]1[C@@H](O[C@@H]2O[C@H](CO)[C@@H](O)[C@H](O)[C@H]2O)[C@@H](O)[C@H](OC[C@H]2O[C@@H](Oc3c(-c4ccc(O)c(O)c4)oc4cc(O)cc(O)c4c3=O)[C@H](O)[C@@H](O)[C@H]2O)O[C@H]1C", "cytotoxicity call": "active"},
      {"smiles": "C[C@@H]1CCCCO[C@@H](CN(C)S(=O)(=O)c2ccccc2)[C@H](C)CN([C@H](C)CO)C(=O)c2cc(NS(=O)(=O)c3ccc(Cl)cc3)ccc2O1", "cytotoxicity call": "inactive"},
      {"smiles": "Cc1ccc(S(=O)(=O)Nc2ccc3c(c2)C(=O)N([C@@H](C)CO)C[C@@H](C)[C@@H](CN(C)C(=O)C2CCCCC2)OCCCC[C@H](C)O3)cc1", "cytotoxicity call": "inactive"},
      {"smiles": "C[C@@H]1CCCCO[C@H](CN(C)S(=O)(=O)c2cccs2)[C@H](C)CN([C@@H](C)CO)C(=O)c2cc(NC(=O)Nc3ccc(C(F)(F)F)cc3)ccc2O1", "cytotoxicity call": "active"},
      {"smiles": "C[C@@H]1CN([C@H](C)CO)C(=O)Cc2cc(NC(=O)Nc3ccc(C(F)(F)F)cc3)ccc2O[C@H]1CN(C)Cc1ccc(-c2ccccc2)cc1", "cytotoxicity call": "active"},
      {"smiles": "C[C@H](CO)N1C[C@H](C)[C@H](CN(C)Cc2ccc(C(=O)O)cc2)Oc2ccc(NS(=O)(=O)c3cn(C)cn3)cc2CC1=O", "cytotoxicity call": "inactive"},
      {"smiles": "c1ccc2c(CSc3nc4ccccc4s3)cccc2c1", "cytotoxicity call": "inactive"},
      {"smiles": "COCC(=O)N(C)C[C@@H]1Oc2cc(C#Cc3ccccc3)ccc2S(=O)(=O)N([C@@H](C)CO)C[C@@H]1C", "cytotoxicity call": "inactive"},
      {"smiles": "CCS(=O)(=O)Nc1ccc2c(c1)C(=O)N(C)C[C@H](OC)[C@@H](C)CN(Cc1ccccn1)[C@H](C)CO2", "cytotoxicity call": "inactive"},
      {"smiles": "C[C@H]1CN([C@@H](C)CO)S(=O)(=O)c2ccc(C#Cc3ccc(F)cc3)cc2O[C@H]1CN(C)S(=O)(=O)c1ccc(F)cc1", "cytotoxicity call": "inactive"}
    ]}
  ]
}
